Assay results reported in PubChem BioAssay (NCI).
About 83,000 compounds went through this panel and 20% of them were active in at least one assay; those are over-represented in the sample as a whole.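 Treatment: one concentration, 48 hours, 96-well format. Scoring: percent growth, with anything below 10 considered active.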 Unmarked numbers belong to inactive results. Active and inactive are the calls of the source.

Assays:
Test in all cases: NCI-60 one-dose screen, 48 h (100 = growth as untreated, 0 = no growth, -100 = all killed)
Details in all cases: 10 µM unless noted
DU-145 prostate = tested on: DU-145 prostate
K-562 leukemia = tested on: K-562 leukemia
MALME-3M melanoma = tested on: MALME-3M melanoma
MDA-MB-231 breast = tested on: MDA-MB-231 breast
RXF 393 renal = tested on: RXF 393 renal
SF-268 CNS = tested on: SF-268 CNS
SF-295 CNS = tested on: SF-295 CNS
SF-539 CNS = tested on: SF-539 CNS
UACC-257 melanoma = tested on: UACC-257 melanoma
M14 melanoma = tested on: M14 melanoma
HCT-15 colon = tested on: HCT-15 colon
HT29 colon = tested on: HT29 colon
SNB-75 CNS = tested on: SNB-75 CNS
SNB-19 CNS = tested on: SNB-19 CNS
U251 CNS = tested on: U251 CNS
SK-MEL-5 melanoma = tested on: SK-MEL-5 melanoma
UACC-62 melanoma = tested on: UACC-62 melanoma
LOX IMVI melanoma = tested on: LOX IMVI melanoma
SK-MEL-28 melanoma = tested on: SK-MEL-28 melanoma
PC-3 prostate = tested on: PC-3 prostate

SMILES: COc1cccc(-c2nc3sccn3c2-c2ccnc(NCCNS(=O)(=O)c3cccc(F)c3)c2)c1
- growth (DU-145 prostate): 29.7%
- growth (K-562 leukemia): 19%
- growth (MALME-3M melanoma): 46.6%
- growth (MDA-MB-231 breast): 64.6%
- growth (RXF 393 renal): 39.9%
- growth (SF-268 CNS): 37.8%
- growth (SF-295 CNS): 15.5%
- growth (SF-539 CNS): 70.7%
- growth (UACC-257 melanoma): 44.6%
- growth (M14 melanoma): 33.3%
- growth (HCT-15 colon): 25.1%
- growth (HT29 colon): 27.9%
- growth (SNB-75 CNS): 27.4%
- growth (SNB-19 CNS): 59.2%
- growth (U251 CNS): 45.4%
- growth (SK-MEL-5 melanoma): 2.05% (active)
- growth (UACC-62 melanoma): -17.9% (active)
- growth (LOX IMVI melanoma): 32.7%
- growth (SK-MEL-28 melanoma): 56.1%

SMILES: O=C1C=C[C@]2(C[C@@H](c3cccc(C(F)(F)F)c3)O[C@@H](c3cccc(C(F)(F)F)c3)O2)O1
- growth (DU-145 prostate): 28.7%
- growth (K-562 leukemia): -4.01% (active)
- growth (MALME-3M melanoma): 36.4%
- growth (MDA-MB-231 breast): -57.2% (active)
- growth (RXF 393 renal): -0.258% (active)
- growth (SF-268 CNS): -27.1% (active)
- growth (SF-295 CNS): 46.1%
- growth (SF-539 CNS): -69.6% (active)
- growth (UACC-257 melanoma): 59.6%
- growth (M14 melanoma): 44.8%
- growth (HCT-15 colon): -33.8% (active)
- growth (HT29 colon): -24.2% (active)
- growth (SNB-75 CNS): 57.9%
- growth (SNB-19 CNS): 33.2%
- growth (U251 CNS): 28.6%
- growth (SK-MEL-5 melanoma): -58.2% (active)
- growth (UACC-62 melanoma): -38.6% (active)
- growth (LOX IMVI melanoma): -84.6% (active)
- growth (SK-MEL-28 melanoma): 48.6%

SMILES: COc1cccc(-c2nn(-c3ccccc3)cc2-c2ccnc(NCCCNC(=O)Nc3ccc(Cl)c(Cl)c3)c2)c1
- growth (DU-145 prostate): 22.1%
- growth (K-562 leukemia): -13.6% (active)
- growth (MALME-3M melanoma): -27.1% (active)
- growth (MDA-MB-231 breast): -37.2% (active)
- growth (RXF 393 renal): 9.74% (active)
- growth (SF-268 CNS): 13.9%
- growth (SF-295 CNS): -4.97% (active)
- growth (SF-539 CNS): 1.74% (active)
- growth (UACC-257 melanoma): -29.6% (active)
- growth (M14 melanoma): -52% (active)
- growth (HCT-15 colon): 6.61% (active)
- growth (HT29 colon): -36.4% (active)
- growth (SNB-75 CNS): 25.4%
- growth (SNB-19 CNS): 27.7%
- growth (U251 CNS): -15.5% (active)
- growth (SK-MEL-5 melanoma): -26.4% (active)
- growth (UACC-62 melanoma): -29.7% (active)
- growth (LOX IMVI melanoma): -92.1% (active)
- growth (SK-MEL-28 melanoma): -29.2% (active)

SMILES: COC(=O)c1ccc(C2Nc3ccc(S(=O)(=O)Nc4ccc(C)c(C)c4)cc3C3OCCC23)cc1 (stereo not drawn)
- growth (DU-145 prostate): 100%
- growth (K-562 leukemia): 40.8%
- growth (MALME-3M melanoma): 77.4%
- growth (MDA-MB-231 breast): 83.9%
- growth (RXF 393 renal): 101%
- growth (SF-268 CNS): 78%
- growth (SF-295 CNS): 77.4%
- growth (SF-539 CNS): 96.2%
- growth (UACC-257 melanoma): 79.6%
- growth (M14 melanoma): 94.1%
- growth (HCT-15 colon): 71.2%
- growth (HT29 colon): 83.7%
- growth (SNB-75 CNS): 79.1%
- growth (SNB-19 CNS): 78.2%
- growth (U251 CNS): 71.5%
- growth (SK-MEL-5 melanoma): 58%
- growth (UACC-62 melanoma): 65.3%
- growth (LOX IMVI melanoma): 93%
- growth (SK-MEL-28 melanoma): 99.5%

SMILES: Cc1cc(C)c2c(-c3nnc(N)s3)cc(=O)oc2c1
- growth (DU-145 prostate): 108%
- growth (K-562 leukemia): 93%
- growth (MALME-3M melanoma): 106%
- growth (MDA-MB-231 breast): 101%
- growth (RXF 393 renal): 109%
- growth (SF-268 CNS): 99.9%
- growth (SF-295 CNS): 98.7%
- growth (SF-539 CNS): 90.5%
- growth (UACC-257 melanoma): 107%
- growth (M14 melanoma): 104%
- growth (HCT-15 colon): 98.4%
- growth (HT29 colon): 112%
- growth (SNB-75 CNS): 98.8%
- growth (SNB-19 CNS): 99.4%
- growth (U251 CNS): 103%
- growth (PC-3 prostate): 98.9%
- growth (SK-MEL-5 melanoma): 98.5%
- growth (UACC-62 melanoma): 89.8%
- growth (LOX IMVI melanoma): 96.7%
- growth (SK-MEL-28 melanoma): 104%

SMILES: NS(=O)(=O)c1ccc(-n2nc(C(=O)N/N=C\c3ccc(F)cc3)cc2-c2ccc(Cl)cc2)cc1
- growth (DU-145 prostate): 104%
- growth (K-562 leukemia): 87.9%
- growth (MALME-3M melanoma): 89.9%
- growth (MDA-MB-231 breast): 74%
- growth (RXF 393 renal): 89.5%
- growth (SF-268 CNS): 88.3%
- growth (SF-295 CNS): 97%
- growth (SF-539 CNS): 88.1%
- growth (UACC-257 melanoma): 101%
- growth (M14 melanoma): -85.9% (active)
- growth (HCT-15 colon): 98.4%
- growth (HT29 colon): 118%
- growth (SNB-75 CNS): 57.1%
- growth (SNB-19 CNS): 85.5%
- growth (U251 CNS): 93.3%
- growth (SK-MEL-5 melanoma): 93.5%
- growth (UACC-62 melanoma): 81.8%
- growth (LOX IMVI melanoma): 90.9%
- growth (SK-MEL-28 melanoma): 98.8%

SMILES: O=C(/C=C/c1cccc(O)c1)c1cccc(-n2cc(-c3ccc4ccccc4c3)[nH]c2=O)c1
- growth (DU-145 prostate): -17.3% (active)
- growth (K-562 leukemia): -40.4% (active)
- growth (MALME-3M melanoma): -6.88% (active)
- growth (MDA-MB-231 breast): 14.7%
- growth (RXF 393 renal): 29.8%
- growth (SF-268 CNS): -6.97% (active)
- growth (SF-295 CNS): 6.57% (active)
- growth (SF-539 CNS): -88.3% (active)
- growth (UACC-257 melanoma): 99.6%
- growth (M14 melanoma): 16.2%
- growth (HCT-15 colon): 2.35% (active)
- growth (HT29 colon): -72.7% (active)
- growth (SNB-75 CNS): 4.8% (active)
- growth (SNB-19 CNS): -43.2% (active)
- growth (U251 CNS): -86.6% (active)
- growth (SK-MEL-5 melanoma): -2.25% (active)
- growth (UACC-62 melanoma): 11.4%
- growth (LOX IMVI melanoma): -78.2% (active)
- growth (SK-MEL-28 melanoma): 42.9%

SMILES: O=c1[nH]ccc2nc(N3CCC(O)CC3)nc(Nc3ccc(N4CCOCC4)cc3)c12
- growth (DU-145 prostate): 59.8%
- growth (K-562 leukemia): 70.1%
- growth (MALME-3M melanoma): 28.4%
- growth (MDA-MB-231 breast): 64.3%
- growth (RXF 393 renal): 15.6%
- growth (SF-268 CNS): 61.9%
- growth (SF-295 CNS): 108%
- growth (SF-539 CNS): 28.7%
- growth (UACC-257 melanoma): 53.2%
- growth (M14 melanoma): 41.4%
- growth (HCT-15 colon): 31.2%
- growth (HT29 colon): 23.2%
- growth (SNB-75 CNS): 63.5%
- growth (SNB-19 CNS): 97.1%
- growth (U251 CNS): 88.2%
- growth (SK-MEL-5 melanoma): 39%
- growth (UACC-62 melanoma): 80.3%
- growth (LOX IMVI melanoma): 46.4%
- growth (SK-MEL-28 melanoma): 82.6%
